Screening data deposited in PubChem BioAssay by Sanford-Burnham Center for Chemical Genomics.
Compounds with a hit are over-represented: about 4% of the library has one in this group of screens.
Peg3 prom inh: inhibitors of Peg3 promoter; HeLa PEG-Prom luciferase reporter, luminescence, overnight; inhibition, % at 20 µM; 360,000 tested, 1.7% active; AID 588405;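 active means inhibition of at least 50% at 20 µM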
TWEAK Fn14 block: TWEAK-Fn14 signaling inhibition; TWEAK-stimulated Fn14 reporter cells, luciferase luminescence, 8 h; inhibition, % at 10 µM; 360,000 tested, 2% active; in the data active means inhibition above about 50%
HIF-2a block: blocks HIF-2a reporter activity. inhibition, % at 18.8 µM. 360,000 tested, 0.72% active. 786-0 RCC cells HIF-2a reporter, luciferase luminescence, overnight;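 active means inhibition of the luminescence signal of 40% or more relative to plate controls, in a single-dose primary screen at 18.75 µM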
CF NFkB inh: blocks PAF-induced NF-kB reporter in cystic fibrosis cells; 360,000 tested, 0.86% active; inhibition, % at 5 µM; KKLEB NF-kB-GFP reporter, GFP fluorescence overnight;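 active means at least 50% inhibition at 5 µM, scaled per plate between neutral and stimulator controls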;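 further: PAF is a Pseudomonas aeruginosa culture filtrate used as stimulus; plate controls were PAF-stimulated DMSO wells for no effect and unstimulated DMSO wells for full effect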
KKLEB tox: counter-screen for CF NF-kB inhibitors: cytotoxicity; KKLEB CF airway cells viability, ATPlite luminescence, overnight; hits give low values; cells stimulated with P. aeruginosa culture filtrate; activity change (cytotoxicity), % at 5 µM; 360,000 tested, 0.36% active; AID 602141;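 active means corrected activity change at or below -50% at 5 µM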
TROY NFkB inh: TROY signaling inhibition; Q293 LMP1-TROYcd NF-kB luciferase reporter, 4 h; inhibition, % at 10 µM; 360,000 tested, 0.98% active;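 active means compounds whose plate-normalised and pattern-corrected inhibition of the luciferase reporter signal at the single screening dose is 50% or more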
CF NFkB inh conf: CF NF-kB inhibition confirmation, single concentration. shares compounds with CF NFkB inh. KKLEB CF airway cells, PAF-induced NF-kB-GFP fluorescence, overnight. inhibition, % at 5 µM. 1,300 tested, 64% active; in the data active means inhibition above about 40%;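 further: stimulus PAF is a Pseudomonas aeruginosa filtrate and not platelet activating factor; plate controls were DMSO wells with stimulus for no effect and unstimulated DMSO wells for full effect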
Starred values were filed as active, the others as inactive.

For CN(C)c1ccc(-c2nn3c(-c4ccccc4Cl)nnc3s2)cc1 the results were Peg3 prom inh 9, TWEAK Fn14 block -3, HIF-2a block -17, CF NFkB inh 54*, KKLEB tox -35, TROY NFkB inh -3 and CF NFkB inh conf 68*.
Cc1cccc(NC(=O)Nc2ccc(C#N)cc2)n1 was read as Peg3 prom inh 62*, TWEAK Fn14 block 50, HIF-2a block -108, CF NFkB inh 75*, KKLEB tox -2, TROY NFkB inh 2 and CF NFkB inh conf 98*.
Screening O=C(Nc1cccc(Cl)c1)c1ccccc1NC(=O)C1CCCCC1C(=O)O (centres undefined) returned Peg3 prom inh 2, TWEAK Fn14 block -3, HIF-2a block -5, CF NFkB inh 14, KKLEB tox 8 and TROY NFkB inh -52.
Cc1ccccc1N1CCN(C2CCCN(C(=O)c3ccsc3)C2)CC1 (centres undefined) was read as Peg3 prom inh 6, TWEAK Fn14 block -4, HIF-2a block -2, CF NFkB inh 20, KKLEB tox -9 and TROY NFkB inh 10.
For COc1ccccc1-c1cc(NC=O)c2ncc(-c3cccc(C(C)=O)c3)n2c1 the results were Peg3 prom inh 42, TWEAK Fn14 block 47, HIF-2a block -29, CF NFkB inh 59*, KKLEB tox -19, TROY NFkB inh 4 and CF NFkB inh conf 44*.
For COc1cc(/C=N/NC(=O)Nc2cccc3nsnc23)cc(OC)c1OC the results were Peg3 prom inh 22, TWEAK Fn14 block 31, HIF-2a block 9, CF NFkB inh 64*, KKLEB tox -25, TROY NFkB inh 18 and CF NFkB inh conf 77*.
Screening Cc1nn(-c2ccccc2)c(N2CCCC2)c1/C=N/NC(=O)c1cc(-c2ccccc2)nc2ccccc12 returned Peg3 prom inh 55*, TWEAK Fn14 block 21, HIF-2a block 20, CF NFkB inh 55*, KKLEB tox -8, TROY NFkB inh 9 and CF NFkB inh conf 66*.
`CCCOc1cccc(C2C(C(=O)c3cc4ccccc4o3)=C(O)C(=O)N2c2cc(C)on2)c1` (centres undefined) gave Peg3 prom inh 4, TWEAK Fn14 block -3, HIF-2a block -2, CF NFkB inh 66*, KKLEB tox -2, TROY NFkB inh -14 and CF NFkB inh conf 24.
N#CC1=C(N)N2C(=C(C#N)C13CCN(Cc1ccccc1)CC3)Nc1ccccc12 was read as Peg3 prom inh 0, TWEAK Fn14 block -19, HIF-2a block -25, CF NFkB inh 16, KKLEB tox -2 and TROY NFkB inh -36.
`CCCN(C(=O)c1cnccn1)c1c(N)n(Cc2ccccc2)c(=O)[nH]c1=O` gave Peg3 prom inh 8, TWEAK Fn14 block 13, HIF-2a block 12, CF NFkB inh 7, KKLEB tox 3 and TROY NFkB inh 9.
For COc1ccc([C@H]2CC(=O)C=C(c3ccc(OC)c(OC)c3)C2)cc1 the results were Peg3 prom inh -50, TWEAK Fn14 block -10, HIF-2a block -62, CF NFkB inh 57*, KKLEB tox -17, TROY NFkB inh -15 and CF NFkB inh conf 36.
`C=CC[C@@H](CC(=O)N[C@H](CO)Cc1ccccc1)C(=O)NC[C@H](OC(=O)[C@@H](CC=C)Cc1ccc(F)cc1)c1ccccc1` gave Peg3 prom inh 79*, TWEAK Fn14 block 29, HIF-2a block -2, CF NFkB inh 54*, KKLEB tox -41, TROY NFkB inh 5 and CF NFkB inh conf 63*.
`O=C(c1ccc(NC(=O)C(c2ccccc2)c2ccccc2)cc1)c1ccc(C(=O)O)c(C(=O)O)c1` gave Peg3 prom inh 3, TWEAK Fn14 block 10, HIF-2a block 28, CF NFkB inh 14, KKLEB tox -11 and TROY NFkB inh 8.
Screening CN(c1ncnc(N)c1[N+](=O)[O-])C1CCS(=O)(=O)C1 (centres undefined) returned Peg3 prom inh -3, TWEAK Fn14 block 50, HIF-2a block 8, CF NFkB inh 51*, KKLEB tox -14, TROY NFkB inh 25 and CF NFkB inh conf 61*.
Screening COc1cc(OC)nc(Nc2nc(C(N)c3ccccc3Cl)cs2)n1 (centres undefined) returned Peg3 prom inh 38, TWEAK Fn14 block 13, HIF-2a block 12, CF NFkB inh 50*, KKLEB tox -36, TROY NFkB inh 9 and CF NFkB inh conf 8.
`FC(F)Oc1ccc(NC(=S)NCc2ccccc2)cc1` gave Peg3 prom inh -20, TWEAK Fn14 block -16, HIF-2a block -34, CF NFkB inh 2, KKLEB tox 3 and TROY NFkB inh -4.
`O=C(O)c1ccc2c(c1)S(=O)(=O)c1cc(N3CCN(c4ncccn4)CC3)ccc1C2=O` gave Peg3 prom inh -45, TWEAK Fn14 block -9, HIF-2a block -41, CF NFkB inh -8, KKLEB tox 8 and TROY NFkB inh -54.
Screening O=C(CSc1ccc2nnc(CCNC(=O)c3ccccc3)n2n1)NC1CCCC1 returned Peg3 prom inh -6, TWEAK Fn14 block 1, HIF-2a block 8, CF NFkB inh 13, KKLEB tox -8 and TROY NFkB inh 6.
Screening COc1ccc(OC)c(-c2nnc3n2N=C(c2ccc(OC)c(OC4CCCC4)c2)CS3)c1 returned Peg3 prom inh 13, TWEAK Fn14 block 13, HIF-2a block 25, CF NFkB inh 66*, KKLEB tox -21, TROY NFkB inh 47 and CF NFkB inh conf 71*.
`O=C1CCC(C(=O)Nc2ccccc2N2CCOCC2)=NN1` gave Peg3 prom inh -1, TWEAK Fn14 block 6, HIF-2a block 10, CF NFkB inh 11, KKLEB tox 0 and TROY NFkB inh -2.
For Cc1cccn2c(CNCC3(c4ccccc4)CCCC3)c(C(=O)N3CCOCC3)nc12 the results were Peg3 prom inh 47, TWEAK Fn14 block 18, HIF-2a block 13, CF NFkB inh 59*, KKLEB tox -28, TROY NFkB inh 11 and CF NFkB inh conf 6.
`Cc1ccc(C(=O)N2CCN3C(=O)c4ccccc4C23c2ccc(Cl)cc2)cc1` (centres undefined) gave Peg3 prom inh 26, TWEAK Fn14 block 11, HIF-2a block -5, CF NFkB inh -23, KKLEB tox -19 and TROY NFkB inh -13.
Screening CN(CC(=O)Nc1cccc(S(=O)(=O)N(C)c2ccccc2)c1)Cc1cccs1 returned Peg3 prom inh 9, TWEAK Fn14 block 12, HIF-2a block 17, CF NFkB inh 4, KKLEB tox -7 and TROY NFkB inh 10.
`O=C(Nc1ccccc1N1CCCC1)c1ccc([N+](=O)[O-])o1` gave Peg3 prom inh 31, TWEAK Fn14 block 5, HIF-2a block 18, CF NFkB inh 46, KKLEB tox -16 and TROY NFkB inh 11.
